From PubChem
Hits are enriched below; roughly 2.1% of the tested compounds scored in any of these assays.
p53 PUMA act: mutant p53 pathway reactivation; activation, % at 9.98 µM; SW480 PUMA-promoter luciferase; AID 624151; 28,000 compounds, 1.5% hits; in the data active = activation above about 52%
STK33 kin inh: human STK33 kinase inhibition | Q9BYT3 | ADP-Glo luminescence, MBP substrate | inhibition, % at 12.5 µM | 27,000 compounds, 0.44% hits; in the data active = inhibition above about 20%
ID4 SMM: binders of human ID4 protein. P47928. small molecule microarray, Flag-ID4 binding, fluorescence F/B. calls only. 31,000 compounds, 1.2% hits. AID 624137; call rule not given here;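 also: a binder raises fluorescence above local background on the spot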
Target sequence (P47928 whole entry, looked up): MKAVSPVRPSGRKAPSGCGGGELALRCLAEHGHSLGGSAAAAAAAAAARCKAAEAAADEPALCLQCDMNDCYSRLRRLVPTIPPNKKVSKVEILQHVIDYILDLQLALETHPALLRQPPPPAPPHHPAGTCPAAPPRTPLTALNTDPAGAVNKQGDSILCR
An asterisk follows results filed as active; i = inactive; ? = inconclusive; · = no result given; + = active, no number.

SMILES	p53 PUMA act	STK33 kin inh	ID4 SMM
Cc1ccc(NC(=O)COc2ccc(Cl)cc2)c([N+](=O)[O-])c1	95*	1	i
Nc1nnc(SCC(=O)c2ccc3ccccc3c2)s1	95*	-2	i
Cc1ccc2nc(Nc3nc(CSc4nnc(C)s4)cc(=O)[nH]3)nc(C)c2c1	54*	0	i
Cc1ccc(NC(=O)CSc2nnnn2-c2cccc(C(=O)O)c2)cc1C	0	-1	+
Cn1nnnc1SCC(=O)Nc1ccc(C(=O)O)cc1	-4	4	i
C[C@H]1CN([C@@H](C)CO)C(=O)c2cc(NS(=O)(=O)c3cn(C)cn3)ccc2O[C@@H]1CN(C)Cc1ccccc1	4	·	+
Cc1cc(C)c(C)c(OCC(=O)Nc2ccccc2C(N)=O)c1	53*	0	i
Cc1nn(CC(O)COc2ccc3ccccc3c2)c(C)c1Br (stereo not drawn)	-6	2	i
C[C@H](CO)N1C[C@H](C)[C@H](CN(C)S(=O)(=O)c2cccs2)OCCCC[C@H](C)Oc2ccc(NS(C)(=O)=O)cc2C1=O	-2	·	i
C[C@H](CO)N1C[C@H](C)[C@H](CN(C)C(=O)Nc2ccc(C(F)(F)F)cc2)Oc2c(NC(=O)Nc3cccc4ccccc34)cccc2C1=O	-12	·	+
C=CCOC(=O)[C@H]1[C@@H]2C(=O)O[C@@H](c3ccccc3)[C@@H](c3ccccc3)N2[C@@H](c2ccc(OCCOC(=O)[C@@H]3C[C@@H]4C(=O)N[C@@H](Cc5ccccc5)C(=O)N4[C@@H]3c3cccc(OCCO)c3)cc2)[C@]12C(=O)Nc1ccc(I)cc12	·	13	i
O=C(CCSc1nc2ccccc2s1)Nc1ccccc1Cl	-7	0	i
Cn1c(NCc2cc(Br)ccc2O)nc2ccccc21	?	5	i
O=C(COc1ccc([N+](=O)[O-])cc1)Nc1ccc2oc(-c3ccc(Br)cc3)nc2c1	15	3	i
Cc1noc(C)c1S(=O)(=O)N(C)C[C@@H]1OCCCC[C@@H](C)Oc2ccc(NC(=O)CCCN(C)C)cc2C(=O)N([C@H](C)CO)C[C@@H]1C	1	·	i
NC(=S)c1ccc(N2CCC(C(F)(F)F)CC2)nc1	·	-3	·
COc1ccccc1CC(=O)Nc1ccc(-c2nnc(-c3ccccc3)o2)cc1	13	2	i
COc1ccc([Si](C)(C)[C@@H]2[C@@H](CCO)O[C@]3(C(=O)N(Cc4cccc(N5CCOC5=O)c4)c4ccccc43)[C@H]2C)cc1	·	18	i
COc1ccc([C@@H]2CC(=O)c3c(O)cc(O)cc3O2)cc1O	40	1	·
O=C1C[C@@](C(=O)NCc2ccccc2)(c2ccc([N+](=O)[O-])cc2)[C@@H](c2ccc(CO)cc2)N1C1CCCCC1	·	1	·
COc1ccc(NC(=O)CSc2nnc3n4ncnc4c4c5c(sc4n23)COC(C)(C)C5)cc1	17	1	i
CSc1ncc(Cl)c(C(=O)Nc2nnc(SC/C=C/c3ccccc3)s2)n1	-1	-4	i
Cc1ccc(O)c(N=Nc2ccccc2)n1	103*	·	i
CC(=O)Nc1nccc(-c2cc(-c3cccc(C(F)(F)F)c3)no2)n1	79*	·	i
Cc1ccc([N+](=O)[O-])c(OCCCSc2ncccn2)c1	67*	0	i
SMILES	p53 PUMA act	STK33 kin inh	ID4 SMM
CC(CNC(=O)c1ccco1)NC(=O)c1ccco1 (stereo not drawn)	-2	-3	+
N#Cc1c(NC(=O)c2cc(S(=O)(=O)N3CCOCC3)cs2)sc2c1CCCC2	9	1	i
NCCCCCCNC(=O)[C@@H]1C[C@@H]2C(=O)N[C@@H](Cc3ccccc3)C(=O)N2[C@@H]1c1ccc(O)cc1	·	-3	+
Cc1ccc(C(C)C)c(OC(=O)CS(=O)c2ccc(C(F)(F)F)cc2[N+](=O)[O-])c1 (stereo not drawn)	-1	2	i
C[C@@H]1CN([C@@H](C)CO)S(=O)(=O)c2ccc(C#CC3CCCC3)cc2O[C@@H]1CN(C)C(=O)c1cccc(F)c1	-9	·	i
COc1ccc(CN(C)C[C@H]2Oc3c(NC(=O)Nc4ccc5c(c4)OCO5)cccc3C(=O)N([C@H](C)CO)C[C@@H]2C)cc1	61*	·	i
Cc1ccc(NC(=O)COc2ccc(Cl)cc2Cl)c([N+](=O)[O-])c1	-60	7	i
COc1cccc(NC(=O)CNC(=O)c2cccs2)c1	51*	1	i
COC(=O)c1ccccc1NC(=O)COc1ccc(C)cc1C	4	2	i
Cc1cc(O)c2c(c1)C(=O)c1cc(OC3OC(COC(=O)CC(=O)O)C(O)C(O)C3O)cc(O)c1C2=O (stereo not drawn)	-2	14	·
O=C(CSc1nnnn1C1CCCCC1)Nc1ccccc1[N+](=O)[O-]	-1	0	i
NS(=O)(=O)c1ccc(NC(=S)NCc2cccnc2)cc1	-14	5	i
CCc1ccc(-n2cc3c(c(C#N)c2=N)CC(C)(C)CC3=O)cc1	47	·	i
O=C(CNS(=O)(=O)c1ccccc1)Nc1cccc(F)c1	-2	6	i
CCc1c(C)nc(SCC(=O)Nc2ccc(Cl)cc2)[nH]c1=O	-7	1	i
C[C@H]1CN([C@@H](C)CO)C(=O)c2cccc(NC(=O)Nc3ccc4c(c3)OCO4)c2O[C@@H]1CN(C)S(C)(=O)=O	·	-3	·
N#Cc1ccc(NC(=O)CCN2C(=O)c3ccccc3C2=O)cc1	39	-1	i
O=C(CN1C(=O)C2C3C=CC(C4CC34)C2C1=O)Nc1ccc(Oc2ccccc2)cc1 (stereo not drawn)	2	0	i
O=C(NC(=S)NCc1cccnc1)c1ccc(-c2cccc([N+](=O)[O-])c2)o1	48	9	i
C=CCNc1nc(N)c(C(=O)Nc2cc(C)on2)s1	70*	6	i
O=C(CSc1nnc(-c2ccccc2Cl)n1-c1ccccc1)Nc1ccccc1Cl	0	-4	i
COc1ccccc1CC(=O)Nc1ccc(-c2noc(-c3ccc(Cl)cc3)n2)cc1	7	-2	i
COc1ccc(-n2nnnc2SCC(=O)Nc2cc(C)c(Cl)cc2OC)cc1	-14	7	i
NC(=O)C1CCCN(/[N+]([O-])=N/OCCBr)C1 (stereo not drawn)	·	·	+
